SNCA expr inh = SNCA gene expression inhibition. HEK-293 SNCA-luciferase knock-in, luminescence, 24 h. Potency, µM (titrated, usually from 57.2 µM), for the others: at the highest dose activity change, negative = inhibition, most hits filed as inhibitors. actives 0.17% (n = 140,000);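 further: potency means the concentration at half of the fitted maximal effect; plate controls were DMSO cells for no effect and cell-free wells for full effect; nearly all actives have a fitted effect of over 45% in size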
IP6K1 inhibitor = inhibitors of human IP6K1; IP6K1 kinase, ADP-Glo luminescence, 2 h; active compounds read low; activity change, % (series mostly up to about 58 µM); actives 0.81% (n = 140,000); Q92551; in the data active means activity change below about -25%; further: on the % scale 0 is the no-effect control and ±100 the full control effect
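ADP-Glo luminescence measures ADP made by human IP6K1 during a 2 h RT reaction with ATP/IP6 (mix at 1.3 mM/130 uM); top library doses 57.5 and 19.1 uM final.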
SNCA viab count = counter-screen for SNCA expression inhibitors: cell viability; HEK-293-SNCA-luc viability, GF-AFC fluorescence, 24 h; Potency, µM (doses to about 57.1 µM), inactives show at the top dose activity change, negative = cytotoxicity, hits mostly cytotoxic; actives 0.12% (n = 150,000); AID 1671193;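 further: potency means the concentration at half of the fitted maximal effect; 0% = DMSO-treated cells and -100% = medium-only wells without cells; nearly all actives have a fitted effect of over 30% in size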
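HEK-293-SNCA-luc cells (1500/well) plated 24 h, then exposed 24 h to a dilution series; GF-AFC added 30 min at 37C, fluorescence 405/540 nm; normalised to medium-only and DMSO wells, Hill fit.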
KDM5B inhibitor = inhibitors of human KDM5B histone demethylase; KDM5B demethylase, FDH-coupled NADH fluorescence (FDH is formaldehyde dehydrogenase); actives 2.6% (n = 220,000); Potency, µM (highest dose often 57.7 µM), usual class: inhibitors; Q9UGL1; further: potency means the concentration at half of the fitted maximal effect; 0% is about no effect; nearly all actives have a fitted effect of over 70% in size
Target sequence (Q9UGL1 whole entry, looked up): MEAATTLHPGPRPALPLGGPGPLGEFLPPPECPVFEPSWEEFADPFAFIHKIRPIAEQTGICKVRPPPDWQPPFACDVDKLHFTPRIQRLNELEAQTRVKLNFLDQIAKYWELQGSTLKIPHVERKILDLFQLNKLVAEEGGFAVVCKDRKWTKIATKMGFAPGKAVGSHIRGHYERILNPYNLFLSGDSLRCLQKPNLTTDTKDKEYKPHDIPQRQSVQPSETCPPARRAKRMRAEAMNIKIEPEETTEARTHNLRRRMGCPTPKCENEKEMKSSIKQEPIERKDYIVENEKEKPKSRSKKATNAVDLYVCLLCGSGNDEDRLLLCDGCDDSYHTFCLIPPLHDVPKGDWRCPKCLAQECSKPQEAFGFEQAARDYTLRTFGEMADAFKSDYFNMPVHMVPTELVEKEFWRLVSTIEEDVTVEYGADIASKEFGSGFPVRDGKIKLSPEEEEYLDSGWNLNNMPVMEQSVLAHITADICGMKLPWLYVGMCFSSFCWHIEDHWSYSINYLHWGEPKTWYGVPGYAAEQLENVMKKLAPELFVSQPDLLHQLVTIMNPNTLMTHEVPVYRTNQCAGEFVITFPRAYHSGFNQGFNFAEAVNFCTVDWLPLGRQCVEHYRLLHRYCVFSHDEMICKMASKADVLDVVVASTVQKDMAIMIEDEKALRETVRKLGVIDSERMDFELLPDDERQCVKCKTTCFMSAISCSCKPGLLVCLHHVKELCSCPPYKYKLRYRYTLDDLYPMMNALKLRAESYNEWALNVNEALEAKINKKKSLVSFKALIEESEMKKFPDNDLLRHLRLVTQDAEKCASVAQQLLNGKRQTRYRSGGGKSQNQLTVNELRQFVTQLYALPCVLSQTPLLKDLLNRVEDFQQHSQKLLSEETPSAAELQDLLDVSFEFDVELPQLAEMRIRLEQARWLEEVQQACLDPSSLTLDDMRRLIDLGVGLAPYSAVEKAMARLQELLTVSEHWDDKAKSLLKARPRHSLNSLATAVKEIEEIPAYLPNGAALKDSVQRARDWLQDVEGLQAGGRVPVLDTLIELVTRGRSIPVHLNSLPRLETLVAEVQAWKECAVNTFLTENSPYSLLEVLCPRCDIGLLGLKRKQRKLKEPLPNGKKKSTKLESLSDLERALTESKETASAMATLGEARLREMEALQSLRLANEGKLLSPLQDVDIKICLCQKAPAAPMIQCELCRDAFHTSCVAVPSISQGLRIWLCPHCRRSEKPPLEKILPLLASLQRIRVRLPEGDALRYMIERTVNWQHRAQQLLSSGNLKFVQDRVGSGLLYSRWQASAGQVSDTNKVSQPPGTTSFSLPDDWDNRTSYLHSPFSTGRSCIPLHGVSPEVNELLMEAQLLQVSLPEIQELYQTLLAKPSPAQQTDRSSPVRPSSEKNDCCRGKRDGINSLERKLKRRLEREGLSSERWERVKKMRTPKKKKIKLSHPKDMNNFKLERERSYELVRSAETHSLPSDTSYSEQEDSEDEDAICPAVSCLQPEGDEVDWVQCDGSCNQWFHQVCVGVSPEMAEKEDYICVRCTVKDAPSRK
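Measured: NADH fluorescence change, 30 min, RT. System: KDM5BΔAP 200 nM final, H3K4me3 peptide, α-KG, Fe(II), ascorbate, NAD⁺ plus FDH, pH 7.5 HEPES. Compounds: titrated, 10 min pre-incubation with enzyme.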
Numbers without * were called inactive; i = inactive; ? = inconclusive; · = not tested or not shown; [ ] = another dose, or the depositor's remark. An excerpt weighted towards active compounds, which were near 2.9% of everything screened. Unless noted, the call rests on the fitted dose curve; in most records, active means well fitted curve in the direction sought with a large enough effect; inconclusive means small, poorly fitted or top-dose-only effect, or another doubt; inactive means no such curve, though single readings can be large; an effect the other way counts as inactive or inconclusive.

SMILES | SNCA expr inh | IP6K1 inhibitor | SNCA viab count | KDM5B inhibitor
N#Cc1cccc(-c2cn3c(n2)N(C(=O)C2CCCO2)CCC3)c1 (stereo not drawn) | 22% | -16 | 1% | 32µM*
Cc1ccc(-c2ccc3nnc(CNC(=O)c4ccc(F)c(F)c4)n3n2)cc1 | -2% | -16 | -4% | 28µM*
CC(C(=O)N1CCc2onc(-c3cccc4ccccc34)c2C1)n1ccnc1 (stereo not drawn) | -9% | 9 | 2% | ?
COc1ccc(Br)cc1S(=O)(=O)NCCN(C)C | · | · | · | i
Cc1cc(C[C@@H]2COC[C@@H]2NC(=O)c2cc(CC(C)C)nc(N)n2)on1 | -17% | 26 | -22% | 32µM*
O=c1cc(N2CCOCC2)oc2c(-c3ccc(F)cc3)nccc12 | -13%[87.6 µM] | -6 | -3%[87.6 µM] | 35µM*
CCN(CC)C(=S)Nc1ccc(C(=O)O)cc1 | · | · | · | i
O=C1NC2(CCN(Cc3ccc(F)cc3)C2)COc2ccccc21 (stereo not drawn) | -23%[87.6 µM] | 23 | -8%[87.6 µM] | ?
O=C(c1ccccc1C(F)(F)F)N1CCc2c(nc3cc[nH]n3c2=O)C1 | -9% | 13 | 11% | 25µM*
COc1ccc(Cl)cc1NC(=O)Cn1c(N2CCC(C)CC2)nc(C)cc1=O | -27% | 11 | 11% | 28µM*
Cc1ccc(-n2nc(-c3c(C)nc4scc(CC(=O)Nc5ccc(F)cc5)n4c3=O)cc2C)cc1 | -9% | 6 | -20% | 28µM*
O=C(O)CCc1cc2n(n1)CCCN(C(=O)c1cc3c([nH]c1=O)CCC3)C2 | 1% | -6 | 8% | 28µM*
O=C1COc2ccc(-c3ccc4c(c3)OCO4)nc2CN1Cc1ccc(F)cc1 | -5%[87.6 µM] | -1 | -9%[87.6 µM] | 35µM*
Cc1ccccc1C(=O)N1CCCN(c2nnc3ccc(Cl)cn23)CC1 | 2% | 40 | -5% | 25µM*
CNC(=O)C1(C)CN(Cc2ccccc2)Cc2ccc(Nc3ccccc3)nc21 (stereo not drawn) | -14%[87.6 µM] | -2 | ? | 35µM*
Oc1ccc(NCc2ccc(OCc3ccccc3)cc2)cc1 | 7% | -1 | -15% | ?
O=C(Cn1ccn2nc(-c3ccccc3)c(CO)c2c1=O)NCc1ccccc1Cl | -23% | 7 | 4% | 20µM*
O=C(NCC1CCCCC1)c1nc2sccn2c1-c1ccncc1 | 3% | 13 | -4% | ·
COc1ccc(-c2cc(C(=O)NCCc3cnc[nH]3)c3c(c2)N(C)CCO3)cn1 | -29%[87.6 µM] | -21 | -9%[87.6 µM] | 28µM*
CN1CCCC1CCNc1nccc(-c2cnn(-c3ccccc3F)c2)n1 (stereo not drawn) | 35% | 0 | -4% | 28µM*
CCCc1noc(-c2cccn3c(CNC(=O)Cc4ccc(Cl)cc4)nnc23)n1 | -15% | 1 | -12% | 25µM*
CCOC(=O)c1ccc(NC(=O)C2CC(=O)N(c3n[nH]c4ccccc34)C2)cc1 (stereo not drawn) | -12% | -1 | 5% | 28µM*
Cc1noc(C)c1-c1cnc2[nH]cc(CC(=O)NCc3cccnc3)c2c1 | 72%[87.6 µM] | -5 | 2%[87.6 µM] | 35µM*
C=CCOC(=O)C1=C(C)N=C2SC=C(CC(=O)N3CCCC3)N2C1c1cc(OC)cc(OC)c1 (stereo not drawn) | 17% | -2 | -6% | i
COc1cccc(-c2nc(-c3ccc(F)cc3)cs2)c1 | · | · | · | i
SMILES | SNCA expr inh | IP6K1 inhibitor | SNCA viab count | KDM5B inhibitor
N#Cc1ccc(CN2CCC3(CC2)COc2ccccc2C(=O)N3)cc1 | 20% | 16 | -2% | i
CCOc1ccccc1CN1CCC2(CCN(Cc3ccc(F)cc3)CC2)Oc2ccccc21 | -15% | -6 | -19% | ?
Cc1ccc(C(C)NC(=O)c2ccc(Br)s2)cc1 (stereo not drawn) | · | · | · | i
Cc1cnc2c(S(=O)(=O)NC(C3CC3)C3CC3)cccc2c1 | · | · | · | i
O=C(NC1CC1)c1cc(C2CC2)nc2onc(C3CCCNC3)c12 (stereo not drawn) | 17% | -2 | -1% | ?
Cc1cc(N2CCCCC2)nc2ccccc12 | · | -10 | 4% | ·
Nc1ncc(C(=O)N[C@@H]2CC[C@@H](N)C2)c(-c2ccccc2)n1 | 3% | 12 | 4% | 22µM*
Cc1ccccc1-c1nc(-c2ccccc2OCC(=O)N2CCCC(C)C2)no1 (stereo not drawn) | · | · | · | i
O=C(CCc1ccccc1)NCc1nnc2ccc(-c3ccccc3)nn12 | 19% | 3 | -4% | 28µM*
Cc1noc(C)c1-c1cc2cc(CO)oc2c(NC2CCOCC2)n1 | 86%[87.6 µM] | 9 | 16%[87.6 µM] | 35µM*
CCCCn1c(N)c(N(CC)C(=O)c2cc(-c3ccc(OC)cc3)nc3ccccc23)c(=O)[nH]c1=O | · | · | · | i
CCCOc1nccnc1NC1CCN(C(=O)c2cccnc2)CC1 | 14% | -5 | 3% | 28µM*
COc1ccc(-c2nc(-c3ccccc3)nc3c2CN(C(=O)c2cccc(OC)c2)CC3)cc1 | -16% | 3 | ? | i
c1ccc(-c2cc3c(cn2)CN(Cc2ccc4[nH]ccc4c2)CCN3)cc1 | 73%[87.6 µM] | -4 | ? | i
O=C(NCc1nnc2cc(-c3nc(C4CC4)no3)ccn12)c1ccc(Cl)cc1 | -9% | 2 | 4% | ?
COc1ccc(CNC(=O)C[C@@H]2C[C@@H](C(C)C)[C@H](CNC(C)=O)C=C2C)cc1 | -23%[87.6 µM] | -7 | -28%[87.6 µM] | 35µM*
COc1ccc(OC)c(CN2CCNc3cnc(Nc4ccccc4)cc3C2)c1 | -7%[87.6 µM] | -23 | -27%[87.6 µM] | 35µM*
c1ccc(-c2ccnc3nc(CCC4CCCC4)nn23)nc1 | 16% | 1 | 7% | ?
COc1ccccc1-n1cc(-c2ccnc(N3CCCN(C(C)=O)CC3)n2)cn1 | 7% | 21 | -29% | 32µM*
COc1cccc(-c2nc3ccccc3c(=O)o2)c1 | · | · | · | i
CC(C)C(C(=O)NC1CCCCC1)c1ccc(Cl)cc1 (stereo not drawn) | · | · | · | i
O=C1CC2(CCN(C(=O)C3CCN(C(=O)C4CC4)CC3)CC2)Oc2ccccc2N1 | -12% | 27 | 4% | ·
Cc1ccc(C(=O)NCc2nnc3ccc(-c4ccc(C)c(C)c4)nn23)s1 | 12% | 18 | -1% | 28µM*
Cc1nn(-c2ccccc2[N+](=O)[O-])c(C)c1[C@@H]1C=C[C@@H](NCc2ccc(C(C)C)cc2)C1 | 1%[87.6 µM] | -12 | 20µM* | ?

Screens deposited in PubChem BioAssay by National Center for Advancing Translational Sciences (NCATS).
